The supplement of paper PMC3334620
Whole data set: some 33,000 sequences, median “E-score (-0.5 to 0.5)” near -0.015, cut for the highest 2% near 0.3. Shown is part of a subset that was picked to be rich in the highest values.

Molecular target: T1, Abf1 (UniProt P14164)
T1 sequence: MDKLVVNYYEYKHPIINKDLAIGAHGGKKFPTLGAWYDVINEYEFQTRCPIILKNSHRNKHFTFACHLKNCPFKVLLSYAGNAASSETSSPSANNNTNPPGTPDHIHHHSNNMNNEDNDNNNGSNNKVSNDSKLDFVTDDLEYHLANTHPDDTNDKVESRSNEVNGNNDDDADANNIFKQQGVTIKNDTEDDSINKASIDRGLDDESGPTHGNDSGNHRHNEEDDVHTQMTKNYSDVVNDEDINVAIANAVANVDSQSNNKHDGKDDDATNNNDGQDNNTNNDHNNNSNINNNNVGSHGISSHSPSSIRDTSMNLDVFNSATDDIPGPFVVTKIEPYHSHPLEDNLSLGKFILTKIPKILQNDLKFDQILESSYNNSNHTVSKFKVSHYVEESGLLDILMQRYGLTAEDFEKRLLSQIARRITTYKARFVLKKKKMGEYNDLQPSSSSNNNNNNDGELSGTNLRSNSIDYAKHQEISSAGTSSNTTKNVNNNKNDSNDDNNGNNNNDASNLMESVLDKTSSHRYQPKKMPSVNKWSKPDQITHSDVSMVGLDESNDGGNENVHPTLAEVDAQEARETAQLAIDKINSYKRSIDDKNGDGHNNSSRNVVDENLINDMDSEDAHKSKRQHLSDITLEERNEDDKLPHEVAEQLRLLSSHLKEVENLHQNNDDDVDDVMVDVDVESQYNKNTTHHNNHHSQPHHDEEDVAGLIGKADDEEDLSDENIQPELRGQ
Assay: PBM E-score (8-mer binding enrichment) (E-score (-0.5 to 0.5)); higher = stronger / more preferred TF binding
Details: protein concentration: 200 nM; construct: GST-full length
Summary of the method: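 Bound GST-tagged yeast transcription factors, applied at about 100-200 nM to double-stranded universal all-10-mer Agilent arrays, were detected with fluorescent anti-GST. Scans were normalised with masliner. A modified Wilcoxon-Mann-Whitney statistic, the E-score, was assigned to each ungapped eight-base word pooled with its reverse complement by the Universal PBM Analysis Suite.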

Row | Sequence | PBM E-score
1 | CTAAATCC | 0.0568
2 | CATATAAC | 0.155
3 | TCGTGGAA | 0.336
4 | CACGGCAA | 0.219
5 | GAGTGAGA | 0.0215
6 | ACGACTAA | 0.0761
7 | CACTAGCC | 0.144
8 | GGACATAA | -0.032
9 | ACCGTTGC | 0.0812
10 | GTTGACTA | -0.164
11 | ACAGCTCT | -0.248
12 | AAGTGACT | 0.328
13 | CTCATTTC | 0.0189
14 | CATGCTAA | 0.0181
15 | CGAGTGAA | -0.14
16 | ATCACTCC | 0.345
17 | CATTCGCA | -0.1
18 | ATATCGGC | 0.149
19 | CGTTCGGC | 0.0205
20 | GATAGAAC | 0.0502
21 | GCTGGAGA | -0.0857
22 | ATATCGCC | 0.269
23 | AAAACGAT | 0.326
24 | ATGATACC | 0.291
25 | ACATACGG | 0.3
26 | CCGTAAGC | 0.0521

Row | Sequence | PBM E-score
27 | AACACTGC | -0.155
28 | CGTCCATC | 0.0706
29 | GCATACGC | -0.149
30 | ACGGACGG | 0.077
31 | TCGGCGAA | 0.00757
32 | TATGACAA | 0.27
33 | CACACGAA | 0.341
34 | AATCACTA | 0.359
35 | GATCGGGC | -0.195
36 | CACGTCAA | 0.0325
37 | CGATAATA | 0.326
38 | AAGTGGTC | -0.131
39 | CGTGATGA | 0.31
40 | CCGTTTGC | -0.0132
41 | CGGTGATC | 0.214
42 | AGACACGA | 0.083
43 | TAACGACA | 0.31
44 | CTCGCATA | -0.0654
45 | CCCGTATA | 0.289
46 | AGATGGGG | -0.284
47 | ACGACTCG | 0.144
48 | AAGGTTCT | -0.189
49 | ACGGCGAT | 0.313
50 | GACTGTGC | 0.0177
51 | CGGTCAAC | 0.0203
52 | GCGCACGA | 0.0514

Row | Sequence | PBM E-score
53 | ATGTGATA | 0.291
54 | CGACGGTC | 0.173
55 | CATGCGGC | -0.229
56 | ACCACGAA | 0.0971
57 | GCCAGCCC | -0.375
58 | CCTACGAC | 0.288
59 | GAGCCTAC | -0.171
60 | ACGACTAC | 0.329
61 | CTTAGGGC | -0.183
62 | TAGTACGA | 0.287
63 | CGATATGA | 0.161
64 | TATCGTGA | 0.286
65 | CGTATCAA | 0.343
66 | TAGACGAA | 0.338
67 | AATGATCG | 0.232
68 | ATCACTTA | 0.355
69 | CTCATTAA | 0.148
70 | TGCGTACA | 0.0613
71 | CATCACTC | 0.385
72 | ATTTTTTA | 0.193
73 | CACGGACG | 0.337
74 | AGGCGTTC | -0.191
75 | AATAAGCG | -0.0622
76 | TCACACAA | 0.0163
77 | GGGCCGTA | 0.244
78 | GCCTCCAA | -0.121

Row | Sequence | PBM E-score
79 | CCTGATCA | 0.112
80 | ACAGTGAT | 0.294
81 | CAAAGTGA | 0.28
82 | CTGATATC | 0.0641
83 | GTGGTCAA | 0.0649
84 | CGTACGGA | 0.355
85 | TGCGAAAA | 0.175
86 | CGAGGTGA | 0.129
87 | ATTACGGG | -0.0226
88 | ACAACGCT | -0.0795
89 | CTCCTGAC | 0.0261
90 | GGCGGAGA | -0.00874
91 | GAGTACGA | 0.0499
92 | ACCATCCC | -0.155
93 | ATGATGCA | 0.309
94 | TCATAGAA | 0.121
95 | GTAATAAC | 0.124
96 | ACGGACGA | 0.263
97 | CCTCTGAG | -0.215
98 | CGGCATAG | 0.0597
99 | GATGGGCA | -0.0389
100 | ATAAGTGC | 0.0214
101 | CGATATCA | 0.363
102 | CGAGTGAC | 0.358
103 | TAGTGATA | 0.433
104 | GTCGACGA | 0.26

Row | Sequence | PBM E-score
105 | AGTCCCCG | -0.265
106 | AGACGACC | 0.0722
107 | ACGTACTA | 0.188
108 | ATGATGTA | 0.272
109 | AATCGTCC | 0.168
110 | CCGTAGAG | 0.102
111 | AGAATGAG | -0.157
112 | GAACGACA | 0.296
113 | CGACGACC | 0.243
114 | GATGCCAC | 0.049
115 | CAACGTAA | -0.0145
116 | CGTCCAGC | -0.0241
117 | GACGGGAC | -0.171
118 | GCTGGGTA | -0.0116
119 | GAACTCTC | -0.211
120 | CACGGACA | 0.162
121 | ACTGTATG | -0.184
122 | CGCCGCCG | -0.223
123 | ATCCACAC | -0.103
124 | GAGATCAC | 0.347
125 | CGACATCA | 0.315
126 | TGACTTAA | 0.061
127 | ACAGCTAG | -0.181
128 | GTCGTCAC | 0.35
129 | AGATATCG | 0.11
130 | TCTTGTAA | 0.0644

Row | Sequence | PBM E-score
131 | GAGTGAAC | -0.115
132 | CGGGCACC | -0.0646
133 | TCGGACGA | 0.325
134 | CGTACACG | 0.245
135 | AATCACCA | 0.24
136 | CGCACGAC | 0.242
137 | GAACAGCC | -0.195
138 | GAGAGTGC | -0.192
139 | ATGATCAG | 0.269
140 | CAGGCACC | -0.178
141 | ATTCTGTA | 0.14
142 | GATATATC | 0.332
143 | CTAAGCGA | -0.0187
144 | AATGCCTA | -0.212
145 | ATGTCAGC | 0.0322
146 | AGTGGCAG | -0.0869
147 | AGACGAAG | 0.135
148 | ATACGAAC | 0.294
149 | ACGACATG | 0.225
150 | AAGATGAG | 0.00927
151 | GTACGAAA | 0.376
152 | AAAACGAC | 0.323
153 | CTCTTGTC | 0.024
154 | CGCGTTGA | 0.0564
155 | GTAACTAA | -0.0125
156 | CTGACTAA | 0.0088

Row | Sequence | PBM E-score
157 | ACTCCTGC | -0.173
158 | GTGATGTA | 0.399
159 | CGTGCAAG | 0.169
160 | CGATAAAA | 0.285
161 | AATGACGA | 0.36
162 | CTACGGTA | 0.138
163 | GCGACAAA | 0.215
164 | GATACGGC | 0.199
165 | GCGACGCA | 0.196
166 | TTACGAAA | 0.279
167 | AATCCAGT | 0.0412
168 | GAACGATA | 0.301
169 | CTATTAAA | -0.0136
170 | CCGAACTA | -0.143
171 | ACGCCAGA | -0.081
172 | CGGCCCGC | -0.121
173 | AATCGCGA | 0.176
174 | CGTAAATA | 0.299
175 | GTCACTAA | 0.393
176 | CTACAAAA | 0.139
177 | GATTATCC | 0.152
178 | GCGCTGTA | -0.132
179 | ACGAAAAC | 0.316
180 | GATCGACC | -0.0655
181 | CTTACGTA | 0.212
182 | ATGATCAC | 0.335

Row | Sequence | PBM E-score
183 | ACGAACGC | 0.214
184 | ACCGTCAG | 0.0392
185 | GCAAAAAC | 0.0419
186 | GCACCCTA | -0.149
187 | CCACGCGG | -0.0923
188 | AATTGTCC | -0.0973
189 | ACATTGAA | 0.0551
190 | AACGTACA | 0.0978
191 | CTTGTTAA | -0.072
192 | TCGTACGA | 0.455
193 | ACAGCTAA | -0.159
194 | CAATCGTG | 0.122
195 | CACATCAC | 0.244
196 | AGCTGCTC | -0.148
197 | GCCGACGA | 0.176
198 | ATCGTAAA | 0.234
199 | AGTGACTC | 0.149
200 | ACCAAGCT | -0.00876
201 | ACATTGGG | -0.0776
202 | GAATGCCC | -0.0158
203 | AGTCGTGA | 0.249
204 | GTACGTAC | -0.0114
205 | TATTTCGA | 0.272
206 | CTTCTTTA | 0.12
207 | CCGACATC | 0.218
208 | GGTACAAA | 0.0902

Row | Sequence | PBM E-score
209 | CTACGAAG | 0.215
210 | AATCGTAG | 0.197
211 | AGTCATGA | 0.149
212 | CGGGGAGC | -0.00752
213 | AGATGATA | 0.364
214 | CCGAACCG | -0.0651
215 | ACACGACC | -0.00503
216 | GATGATCC | 0.0853
217 | ATACGAAG | 0.328
218 | GACGCCTC | -0.0456
219 | CGATGATC | 0.287
220 | CCCAAAGG | -0.158
221 | GTCCGGTA | 0.00344
222 | CGTGCCAG | 0.148
223 | CCTCGAGA | -0.0603
224 | ACGCACGT | 0.105
225 | ACGACGCA | 0.262
226 | AGTGACTG | 0.175
227 | AAGATAAA | 0.132
228 | CAGTGATC | 0.366
229 | AGTTGTGC | -0.108
230 | AACGTGCA | 0.0844
